Compound activity: PubChem BioAssay, several laboratories
Most compounds without a hit are left out; they make up all but 3.2% or so of the library.
SKN-1 inh: suppressors of acrylamide-induced Pgst-4::GFP reporter in worms, primary screen, SKN-1 inhibitor project, whole organism, uHTS, GFP/RFP fluorescence ratio, strain VP596; AID 624304, 2012; inhibition, % at 21.8 µM; 0.49% of 360,000 active; C. elegans VP596 Pgst-4::GFP/RFP ratio, 24 h;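 active = interference check ratio from 0.5 to 1.5 plus GFP to RFP signal ratio inhibition reaching or exceeding a fixed threshold, cut at about 30% in these data, passing the limit was not always enough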
CendR NRP1 mod: modulators of CendR peptide binding to NRP-1, primary screen, biochemical, fluorescence polarization, uHTS; FAM-RPARPAR peptide binding to NRP-1; inhibition, % at 25 µM; 0.85% of 360,000 active; AID 602438, 2012;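 active = inhibition or corrected inhibition above about 18%, plus a signal ratio from 0.5 to 1.5, limit read from the data, passing the limit was not always enough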
MEKK3 PB1 HTS: modulators of MEKK3-MEK5 PB1 binding, primary screen, biochemical, wildtype MEKK3, multiplex bead flow cytometry, Alexa488-MEK5; Mitogen-activated protein kinase kinase kinase 3 (Homo sapiens), Q99759; bead-based flow cytometry, Alexa488-MEK5 binding to MEKK3; actives lie on both sides; 0 = blocked by unlabeled MEK5, 100 = vehicle; binding response (% of control), % at 10 µM; 1.4% of 290,000 active;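 active = binding response more than 3 SD above or below the average of its plate-row segment, actives on both sides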;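 also: Alexa488 bead fluorescence after subtracting the streptavidin-only scavenger bead signal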
MEKK2mut PB1 HTS: MEK5 binding signal on mutant MEKK2 PB1, primary screen, biochemical, multiplex bead flow cytometry, Alexa488-MEK5; Alexa488-MEK5 binding to MEKK2 mutant; percent response, % at 10 µM; 0.35% of 290,000 active; AID 1530, 2009; in the data active = percent response above about 24%, passing the limit was not always enough
MEKK2 WT-MEK5: modulators of MEK5 binding to wildtype MEKK2, primary screen, biochemical, multiplex bead flow cytometry, Alexa488-MEK5 | Mitogen-activated protein kinase kinase kinase 2 (Homo sapiens), Q9Y2U5 | Alexa488-MEK5 binding to MEKK2 WT; actives lie on both sides | binding response (% of control), % at 10 µM | 1.1% of 290,000 active; in the data active = binding response below about 67% or above about 130%
An asterisk follows results filed as active; ! = not confirmed by another sample; [ ] = dose if it differs, or a comment.

How did Cc1ccc(N/C=C/C(=O)c2cccs2)cc1C do in these assays?
SKN-1 inh: 39*; CendR NRP1 mod: -18; MEKK3 PB1 HTS: 97; MEKK2mut PB1 HTS: -6; MEKK2 WT-MEK5: 94

How did COc1cc2c(-c3ccccc3O)nc3c(c(C)nn3-c3ccccc3)c2cc1OC do in these assays?
SKN-1 inh: 5; CendR NRP1 mod: 33*; MEKK3 PB1 HTS: 94; MEKK2mut PB1 HTS: 9; MEKK2 WT-MEK5: 104

How did O=C(C[n+]1ccccc1)Nc1ccccc1 do in these assays?
SKN-1 inh: -11; CendR NRP1 mod: 0

What do the screens show for `Cc1ccc2cc(C)c3nnc(SCC(=O)c4cccs4)n3c2c1C`?
SKN-1 inh: -6; CendR NRP1 mod: 6; MEKK3 PB1 HTS: 121; MEKK2mut PB1 HTS: 4; MEKK2 WT-MEK5: 102

Results for CCOC(=O)c1c(C)[nH]c(C)c1C(=O)COC(=O)CCc1ccccc1 ?
SKN-1 inh: 0; CendR NRP1 mod: 10

How did C=CCn1cnc2c(nnn2-c2ccc(OC)c(OC)c2)c1=O do in these assays?
SKN-1 inh: 3; CendR NRP1 mod: 7; MEKK3 PB1 HTS: 106; MEKK2mut PB1 HTS: 0; MEKK2 WT-MEK5: 98

What do the screens show for `COc1ccccc1Nc1nnc(SCC(=O)c2c(N)n(C3CC3)c(=O)[nH]c2=O)s1`?
SKN-1 inh: -2; CendR NRP1 mod: 11

What do the screens show for `COCc1cc(=O)[nH]c(/N=C(\N)Nc2ccc(C)cc2C)n1`?
SKN-1 inh: -7; CendR NRP1 mod: 27*; MEKK3 PB1 HTS: 106; MEKK2mut PB1 HTS: 10; MEKK2 WT-MEK5: 103

Results for CNC[C@H](CC1CCCCC1)NC[C@H](CO)NCC1(c2ccccc2)CC1 ?
SKN-1 inh: 4; CendR NRP1 mod: 17; MEKK3 PB1 HTS: 103; MEKK2mut PB1 HTS: -1; MEKK2 WT-MEK5: 114

How did COc1ccc(N=C2C(=Nc3ccc(OC)cc3)N(c3ccc(N(C)C)cc3)C(=S)N2c2ccc(OC)cc2)cc1 do in these assays?
SKN-1 inh: -6; CendR NRP1 mod: 26*; MEKK3 PB1 HTS: 99; MEKK2mut PB1 HTS: 0; MEKK2 WT-MEK5: 94

What do the screens show for `CCCCc1ccc(-c2nc(-c3ccncc3)no2)cc1`?
SKN-1 inh: 7; CendR NRP1 mod: -9; MEKK3 PB1 HTS: 106; MEKK2mut PB1 HTS: 12; MEKK2 WT-MEK5: 107

How did COc1ccc(NC(=O)COC(=O)CNC(=O)C2CCCCC2)cc1OC do in these assays?
SKN-1 inh: -1; CendR NRP1 mod: -7

How did Cc1cc(OC(=O)c2ccccc2C(F)(F)F)c([N+](=O)[O-])c(=O)[nH]1 do in these assays?
SKN-1 inh: -17; CendR NRP1 mod: -4; MEKK3 PB1 HTS: 100; MEKK2mut PB1 HTS: 0; MEKK2 WT-MEK5: 104

What do the screens show for `C=CCN1C(=O)/C(=C2/Sc3ccccc3N2CC)SC1=S`?
SKN-1 inh: 2; CendR NRP1 mod: 77*; MEKK3 PB1 HTS: 100; MEKK2mut PB1 HTS: 0; MEKK2 WT-MEK5: 97

What do the screens show for `O=C(N/N=C/c1ccncc1)c1cccc(NC(=O)c2ccc(Cl)cc2)c1`?
SKN-1 inh: -2; CendR NRP1 mod: -7; MEKK3 PB1 HTS: 54*[inhibitor]; MEKK2mut PB1 HTS: -3; MEKK2 WT-MEK5: 66

How did O=C(c1ccccc1)c1c[nH]c2cc3c(cc2c1=O)OCCO3 do in these assays?
SKN-1 inh: 47*; CendR NRP1 mod: 7; MEKK3 PB1 HTS: 121; MEKK2mut PB1 HTS: 1; MEKK2 WT-MEK5: 108

What do the screens show for `N#Cc1ccc(-c2cccnc2)nc1SCC(=O)Nc1sc2c(c1C#N)CCC2`?
SKN-1 inh: 39*; CendR NRP1 mod: -72; MEKK3 PB1 HTS: 109; MEKK2mut PB1 HTS: 5; MEKK2 WT-MEK5: 104

What do the screens show for `CC(C)(C)c1cccc(P(=O)(c2ccccc2)c2ccccc2)c1O`?
SKN-1 inh: 1; CendR NRP1 mod: -1; MEKK3 PB1 HTS: 92; MEKK2mut PB1 HTS: -5; MEKK2 WT-MEK5: 89
